Experimental data: PubChem BioAssay
Active and inactive are the calls of the source.

Tests used:
[1] = small molecules captured by biotinylated probe aFSTL3 – biochemical, small-molecule microarray, fluorescence 635/667, stem cell growth factor project, primary screen (AID 1064); settings: higher = more signal;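 note: measures binding of the biotinylated anti-FSTL3 antibody to printed compounds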
[2] = binders from COS7 lysate, DM2A8 probe, primary screen, torsin A project, cell lysate, small-molecule microarray, fluorescence 635/667 (AID 1065); settings: higher = more signal, COS7 lysate expressing mutant human TOR1A
[3] = small molecules captured by biotinylated probe aFGF2 – biochemical, small-molecule microarray, fluorescence 635/667, stem cell growth factor project, primary screen (AID 1067); settings: higher = more signal;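 note: measures binding of biotinylated aFGF2 protein to printed compounds on slides; z-score merges feature fluorescence and signal-to-noise across triplicate slides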
[4] = small molecules captured by biotinylated probe aFGF10 – biochemical, small-molecule microarray, fluorescence 635/667, stem cell growth factor project, primary screen (AID 1071); settings: higher = more signal;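 note: score merges 667 nm spot intensity and signal to noise from triplicate slides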
[5] = target: Neurogenic locus notch homolog protein 2 (Homo sapiens) (UniProt Q04721); assay: small molecules binding Notch2 protein – biochemical, small-molecule microarray, 635 nm fluorescence, stem cell growth factors, primary screen (AID 1073); settings: higher = more signal
[6] = target: Pro-neuregulin-1, membrane-bound isoform (Homo sapiens) (UniProt Q02297); assay: small molecules binding neuregulin-1 protein – biochemical, small-molecule microarray, fluorescence 635/667, psychiatric disease protein project, primary screen (AID 1075); settings: NRG1 binding, 635 nm fluorescence, higher = more signal;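 note: score combines 667 nm spot fluorescence with signal to noise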
[7] = system: Neuregulin-1 EGF-like domain; assay: small molecules binding NRG1 EGF domain – biochemical, small-molecule microarray, 635 nm fluorescence, primary screen (AID 1081); settings: higher = more signal;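 note: binding of the protein to compounds printed on small-molecule microarray slides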
[8] = FRG1 expression reporter modulators in myotubes – cell-based, C2C12 myotubes, firefly/Renilla luciferase, luminescence, FRG1 inhibition for FSHD, primary screen (AID 1084); settings: FRG1 promoter luciferase, higher = more signal, called active from +8 up or from −8 down
[9] = small molecules captured by biotinylated probe aFST – biochemical, small-molecule microarray, fluorescence 635/667, stem cell growth factor project, primary screen (AID 1086); settings: higher = more signal;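 note: score merges 667 nm fluorescence with signal-to-noise of each printed compound spot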
[10] = binders of probe aHhip on microarray, primary screen, stem cell growth factor project, biochemical, small-molecule microarray, fluorescence 635/667 (AID 1087); settings: higher = more signal;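 note: score merges spot fluorescence at 667nm with spot signal to noise ratio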

Sequence of Pro-neuregulin-1, membrane-bound isoform (Homo sapiens) (Q02297 whole entry, looked up, the tested form may be a part, canonical isoform): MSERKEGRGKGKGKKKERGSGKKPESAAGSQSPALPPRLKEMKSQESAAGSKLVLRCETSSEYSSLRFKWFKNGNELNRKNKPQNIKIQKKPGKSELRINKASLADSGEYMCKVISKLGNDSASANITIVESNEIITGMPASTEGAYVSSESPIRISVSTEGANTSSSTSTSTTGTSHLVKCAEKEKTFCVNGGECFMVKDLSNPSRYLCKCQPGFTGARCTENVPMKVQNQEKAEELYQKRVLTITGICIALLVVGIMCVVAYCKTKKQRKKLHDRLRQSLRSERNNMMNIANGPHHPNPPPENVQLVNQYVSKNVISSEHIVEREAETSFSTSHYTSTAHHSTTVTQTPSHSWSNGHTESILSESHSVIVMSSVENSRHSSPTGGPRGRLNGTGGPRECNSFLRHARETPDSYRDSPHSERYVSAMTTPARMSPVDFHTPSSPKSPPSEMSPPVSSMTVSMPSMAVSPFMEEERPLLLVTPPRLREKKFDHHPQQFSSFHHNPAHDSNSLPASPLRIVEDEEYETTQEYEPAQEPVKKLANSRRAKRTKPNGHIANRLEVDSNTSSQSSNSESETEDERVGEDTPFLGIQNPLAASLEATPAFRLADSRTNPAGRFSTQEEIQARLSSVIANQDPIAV
Sequence of Neurogenic locus notch homolog protein 2 (Homo sapiens) (Q04721 whole entry, looked up, canonical isoform): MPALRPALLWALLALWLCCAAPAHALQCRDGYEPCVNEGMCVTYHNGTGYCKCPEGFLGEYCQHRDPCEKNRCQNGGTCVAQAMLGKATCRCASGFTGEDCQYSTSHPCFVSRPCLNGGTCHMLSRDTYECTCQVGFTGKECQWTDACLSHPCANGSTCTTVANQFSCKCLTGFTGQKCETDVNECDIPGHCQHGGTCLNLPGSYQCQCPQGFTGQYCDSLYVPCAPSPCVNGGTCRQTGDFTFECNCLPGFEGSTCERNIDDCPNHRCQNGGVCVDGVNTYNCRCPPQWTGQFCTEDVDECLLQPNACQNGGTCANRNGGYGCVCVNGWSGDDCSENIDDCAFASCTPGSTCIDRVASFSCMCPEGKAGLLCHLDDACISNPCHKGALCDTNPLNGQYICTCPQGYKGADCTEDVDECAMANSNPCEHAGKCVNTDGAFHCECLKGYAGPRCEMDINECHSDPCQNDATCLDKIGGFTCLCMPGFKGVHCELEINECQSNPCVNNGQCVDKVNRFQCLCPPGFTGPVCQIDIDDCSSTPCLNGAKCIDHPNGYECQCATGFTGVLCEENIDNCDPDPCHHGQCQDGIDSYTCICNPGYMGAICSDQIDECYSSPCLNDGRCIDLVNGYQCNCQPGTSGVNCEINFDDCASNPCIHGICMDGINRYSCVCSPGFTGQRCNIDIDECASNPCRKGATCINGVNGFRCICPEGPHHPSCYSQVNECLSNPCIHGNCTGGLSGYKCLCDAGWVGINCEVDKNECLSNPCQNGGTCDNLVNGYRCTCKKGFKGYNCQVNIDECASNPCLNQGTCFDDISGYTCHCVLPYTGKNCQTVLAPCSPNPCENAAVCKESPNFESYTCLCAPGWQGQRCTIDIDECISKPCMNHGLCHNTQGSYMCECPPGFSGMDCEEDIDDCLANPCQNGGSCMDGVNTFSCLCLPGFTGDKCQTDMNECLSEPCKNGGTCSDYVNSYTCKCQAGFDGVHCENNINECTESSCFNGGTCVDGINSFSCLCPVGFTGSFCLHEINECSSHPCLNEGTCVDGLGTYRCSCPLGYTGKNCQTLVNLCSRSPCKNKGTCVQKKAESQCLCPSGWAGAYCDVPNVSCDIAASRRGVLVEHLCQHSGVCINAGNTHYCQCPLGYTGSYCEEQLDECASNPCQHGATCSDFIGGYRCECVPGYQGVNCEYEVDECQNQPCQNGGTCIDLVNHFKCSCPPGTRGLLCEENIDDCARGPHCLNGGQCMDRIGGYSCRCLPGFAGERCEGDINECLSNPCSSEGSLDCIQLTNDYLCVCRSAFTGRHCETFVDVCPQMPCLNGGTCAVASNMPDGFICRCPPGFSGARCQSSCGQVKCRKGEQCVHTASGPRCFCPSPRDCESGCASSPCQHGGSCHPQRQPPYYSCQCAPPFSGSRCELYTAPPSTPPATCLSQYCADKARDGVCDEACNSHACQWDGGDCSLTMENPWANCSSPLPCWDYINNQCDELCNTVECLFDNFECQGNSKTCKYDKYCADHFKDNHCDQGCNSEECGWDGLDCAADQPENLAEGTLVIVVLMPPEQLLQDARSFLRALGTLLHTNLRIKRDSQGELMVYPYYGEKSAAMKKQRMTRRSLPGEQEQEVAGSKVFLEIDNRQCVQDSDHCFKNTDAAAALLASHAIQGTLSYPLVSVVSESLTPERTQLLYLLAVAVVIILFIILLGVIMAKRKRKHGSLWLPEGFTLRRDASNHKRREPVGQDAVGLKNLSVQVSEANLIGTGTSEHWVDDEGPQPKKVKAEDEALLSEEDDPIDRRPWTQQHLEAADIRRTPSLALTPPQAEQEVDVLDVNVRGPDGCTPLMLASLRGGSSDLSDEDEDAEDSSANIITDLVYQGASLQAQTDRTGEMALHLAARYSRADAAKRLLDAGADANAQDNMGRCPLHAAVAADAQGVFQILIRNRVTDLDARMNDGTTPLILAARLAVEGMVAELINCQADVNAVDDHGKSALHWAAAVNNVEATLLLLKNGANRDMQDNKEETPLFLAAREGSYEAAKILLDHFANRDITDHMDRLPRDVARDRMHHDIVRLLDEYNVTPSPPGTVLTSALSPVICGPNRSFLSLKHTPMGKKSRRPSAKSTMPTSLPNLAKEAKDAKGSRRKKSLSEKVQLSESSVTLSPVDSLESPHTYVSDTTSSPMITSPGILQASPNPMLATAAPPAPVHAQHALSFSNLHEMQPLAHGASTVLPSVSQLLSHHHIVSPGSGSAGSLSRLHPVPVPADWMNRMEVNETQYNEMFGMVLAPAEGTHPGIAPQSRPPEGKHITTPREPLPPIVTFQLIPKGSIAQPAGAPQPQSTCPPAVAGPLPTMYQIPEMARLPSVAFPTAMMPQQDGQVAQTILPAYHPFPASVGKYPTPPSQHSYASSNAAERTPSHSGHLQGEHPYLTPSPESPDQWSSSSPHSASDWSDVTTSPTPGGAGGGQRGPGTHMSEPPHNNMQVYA

SMILES	composite z-score [1]	composite z-score [2]	composite z-score [3]	composite z-score [4]	composite z-score [5]	composite z-score [6]	composite z-score [7]	z-score [8]	composite z-score [9]	composite z-score [10]
CC(C)(C)OC(=O)CC[C@]1(C(=O)O)N=C(c2ccc(OCCCO)cc2)O[C@H]1c1ccccc1	-0.161	-0.0254	-0.0345	0.19	0.831	0.467	1.11	1.9 (inactive)	0.292	1.28
COCCCNC(=O)[C@]1(Cc2ccccc2N=[N+]=[N-])N=C(c2ccc(OCCCO)cc2)O[C@@H]1c1ccccc1N=[N+]=[N-]	0.421	-0.0585	0.0797	0.491	1.3	1.86	1.15	-1.93 (inactive)	0.847	-0.0296
CN(C)CCCN1C(=O)[C@@]2(c3ccc([N+](=O)[O-])cc3)CC(=O)N(CC34CC5CC(CC(C5)C3)C4)[C@@H]2c2ccc(CO)cc21	-0.106	-0.429	-0.0276	0.0318	-0.346	0.742	0.72	0.0832 (inactive)	0.0267	0.0024
COC(=O)[C@H](Cc1ccccc1)N1CC(/C=C/C2CC2)=C[C@@H]1[C@@H](O)Cc1ccccc1	-0.549	0.0784	-0.0093	1.23	1.38	0.947	1.11	-1.09 (inactive)	0.707	0.177
C=CCN1C(=O)[C@@]2(O[C@@H](CCO)[C@H]([Si](C)(C)c3ccc(OC)cc3)[C@H]2C)c2cc(N3C(=O)c4ccccc4Oc4ccccc43)ccc21	-0.033	0.0892	-0.0491	0.907	0.166	0.402	0.882	-1.94 (inactive)	-0.204	-0.261
CCCc1cccc(=O)o1	-0.218	-0.001	-0.112	0.191	0.168	0.785	1.24	0.273 (inactive)	-0.278	0.155
O=C1O[C@@H](c2ccccc2)[C@@H](c2ccccc2)N2[C@@H](c3ccc(O)cc3)[C@]3(C(=O)Nc4ccc(C#CCCO)cc43)[C@@H](C(=O)NC[C@H](O)c3ccccc3)[C@H]12	0.239	0.762	-0.206	-0.812	-0.724	0.381	1	-0.233 (inactive)	-0.0873	-0.134
CON(C)C(=O)C=C1C[C@@H](c2cccc(Cl)c2)O[C@@H](c2cccc(Cl)c2)O1	-0.0715	1.03	0.0168	-0.0102	-0.0986	1	0.524	-1.83 (inactive)	-0.0994	-0.0645
CC(C)CN1C(=O)[C@@]2(c3ccc([N+](=O)[O-])cc3)CC(=O)N(CC34CC5CC(CC(C5)C3)C4)[C@@H]2c2ccc(CO)cc21	0.311	-1.76	-0.186	-0.34	-0.602	0.251	-0.594	0.0918 (inactive)	0.0959	-0.0994
C=C[C@@H](COC(C)=O)NS(=O)(=O)c1ccc(Br)cc1	-0.35	0.242	-0.0296	0.135	0.414	0.0227	0.564	1.39 (inactive)	0.111	-0.0672
CN1C(=O)C2C=CC(C(O)Cc3ccccc3)N(N(c3ccccc3)c3ccccc3)C2C1=O (stereo not given)	0.135	0.147	0.0295	0.837	0.602	0.503	1.11	0.357 (inactive)	0.654	0.107
O=C1C2C=CC(C(O)c3cc(C(F)(F)F)cc(C(F)(F)F)c3)N(Nc3ccc([N+](=O)[O-])cc3)C2C(=O)N1c1ccccc1 (stereo not given)	-0.25	0.466	0.0678	0.94	1.67	1.86	1.17	0.0404 (inactive)	0.598	-0.166
COc1ccccc1CN1C(=O)c2ccccc2[C@](Cc2ccccc2I)(C(=O)NC(C)C)[C@@H]1c1ccc(CO)cc1	-0.515	0.49	-0.0296	0.732	1.43	1.7	1.15	-2.79 (inactive)	0.614	0.0373
C=CCOC(=O)[C@@H]1[C@H]2C(=O)O[C@H](c3ccccc3)[C@H](c3ccccc3)N2[C@H](c2ccc(OCCOC(=O)[C@H]3C[C@H]4C(=O)N[C@@H](CC(C)C)C(=O)N4[C@H]3c3ccc(O)cc3)cc2)[C@@]12C(=O)Nc1ccc(I)cc12	0.054	1.42	0.0333	0.868	0.718	0.535	1.35	-0.477 (inactive)	0.496	-0.0994
NC(=O)NCC#Cc1ccc2c(c1)[C@]1(C(=O)N2)[C@H](C(=O)Nc2nc3ccccc3s2)[C@H]2C(=O)O[C@H](c3ccccc3)[C@H](c3ccccc3)N2[C@@H]1c1ccc(O)cc1	0.187	0.544	-0.0415	0.604	0.455	0.339	-0.15	1.46 (inactive)	0.623	0.142
CN1C(=O)C2C=CC(C(O)C3CCCCC3)N(N3CCCCC3)C2C1=O (stereo not given)	-0.0863	1.54	0.156	0.644	1.52	1.51	1.23	0.573 (inactive)	1.01	0.398
CN(C)CCCCNC(=O)[C@H]1C[C@H]2C(=O)N3CCC[C@H]3C(=O)N2[C@H]1c1ccc(O)cc1	-1.12	-1.77	-0.284	-1.1	-1.3	-1.06	-0.239	4.64 (inactive)	0.0253	-0.389
CN1C(=O)[C@@]2(CCS(=O)(=O)c3ccccc3)N=C(c3ccc(OCCCO)cc3)O[C@H]2c2ccccc21	0.185	0.394	-0.102	0.832	1.45	1.59	1.34	-3.84 (inactive)	1.09	-0.04
CCCCN1CC=CC23O[C@@H]4/C=C\CCC(C)OC(=O)C4[C@H]2C(=O)N(CCCCCCO)[C@@H]3C1=O (stereo not given in full)	0.666	0.345	-0.0712	0.867	-0.625	0.272	1.59	0.189 (inactive)	-0.213	-0.119
O=C1C[C@]2(c3ccc([N+](=O)[O-])cc3)C(=O)N(Cc3ccccc3)c3cc(CO)ccc3[C@H]2N1CC12CC3CC(CC(C3)C1)C2	0.0993	-0.728	0.0018	-0.817	-0.746	-0.468	-0.851	-0.0424 (inactive)	0.0779	-0.369
COc1ccc(NN2C(C(O)c3ccco3)C=CC3C(=O)N(C4CCCCC4)C(=O)C32)cc1 (stereo not given)	-0.0934	1.14	-0.051	1.12	1.36	0.95	1.15	0.592 (inactive)	1.51	0.0216
CCCC[C@@H]1C[C@H]1[C@@H](NC(=O)c1ccccc1)c1ccc(Cl)cc1	1.22	-0.657	-0.196	-2.08	-2	-0.596	1.36	1.62 (inactive)	-0.833	-0.134
CC(C)CCC[C@@H](C)[C@H]1CC[C@@]2(C)C3=C(CC[C@]12C)[C@@]1(C)CC[C@H](OC(=O)c2ccc(Br)cc2)C(C)(C)C1CC3 (stereo not given in full)	-0.571	0.193	-0.128	0.541	0.5	0.0933	0.439	-0.879 (inactive)	0.0941	-0.126
CN(C)C(=O)[C@]1(CCC(=O)OC(C)(C)C)N=C(c2ccc(OCCCO)cc2)O[C@@H]1c1ccccc1	-0.175	0.527	-0.016	0.776	1.3	1.91	1.4	0.788 (inactive)	0.268	-0.0645
Cc1ccc(S[C@]2(C(=O)NCc3ccccc3)CC(=O)N(C(C)C)[C@@H]2c2ccc(CO)cc2I)cc1	2	-0.464	-0.177	-0.392	-1.09	1.05	0.399	-1.16 (inactive)	0.03	0.0623
O=C1c2ccccc2[C@](Cc2ccccc2I)(C(=O)NCCN2CCOCC2)[C@H](c2ccc(CO)cc2)N1Cc1ccccc1	-0.0634	0.783	-0.0356	0.699	1.33	1.1	1.33	-3.84 (inactive)	0.983	0.519
Cc1ccc(S[C@]2(C(=O)O)CC(=O)N(Cc3ccccc3Cl)[C@@H]2c2ccc(CO)cc2)cc1	0.96	-0.614	-0.113	0.449	-0.72	0.103	-0.408	-0.917 (inactive)	-0.172	-0.0994
COc1ccc([Si](C)(C)[C@H]2[C@H](CCO)O[C@@]3(C(=O)N(Cc4cccc(N5CCCCC5=O)c4)c4ccccc43)[C@@H]2C)cc1	-0.337	0.154	-0.081	0.375	0.87	0.652	1.2	-2.32 (inactive)	0.327	0.176
COC(=O)c1c(CC[C@@H](CO)NC(=O)N[C@H](Cn2cc(-c3ccccc3C)nn2)C(C)C)oc(C(C)=O)c1C(=O)OC	-0.157	-1.08	-0.129	0.415	-1.18	0.638	0.309	0.87 (inactive)	-0.205	0.145
